In PubChem BioAssay (EPA / NIEHS):
A structure can be active in one record and inactive in another. Activity calls are given as the source filed them. The calls were made as follows: active = hit-call score of the fitted dose curve at least 0.9, where 1 is the maximum; inactive = score below 0.9.

Target: Hepatocyte nuclear factor 6 (Homo sapiens) (UniProt Q9UBC0)
Assay: ATG_HNF6_CIS: Attagene CIS-FACTORIAL HepG2 Assay for human Hepatocyte Nuclear Factor 6 (HNF6) (AID 2282952)
Details: HepG2 Attagene cis-factorial HNF6 reporter transcription; actives raise or lower the signal
Experimental: ATG_CIS is a cell-based, multiplexed-readout assay that uses HepG2, a human liver cell line, with measurements taken at 24 hours after chemical dosing in a 24-well plate.ATG_HNF6_CIS is one of 52 assay component(s) measured or calculated from the ATG_CIS assay. It is designed to make measurements of mRNA induction, a form of inducible reporter, as detected with fluorescence intensity signals by Reverse transcription polymerase chain reaction (RT-PCR) and Capillary electrophoresis technology.Data from the assay component ATG_HNF6_CIS was analyzed into 1 assay endpoint. This assay endpoint, ATG_HNF6_CIS, was analyzed with bidirectional fitting relative to DMSO as the negative control and baseline of activity. Using a type of inducible reporter, measures of mRNA for gain or loss-of-signal activity can be used to understand the reporter gene at the transcription factor-level as they relate to the gene ONECUT1. Furthermore, this assay endpoint can be referred to as a primary readout, because this assay has produced multiple assay endpoints where this one serves a reporter gene function. To generalize the intended target to other relatable targets, this assay endpoint is annotated to the dna binding intended target family, where the subfamily is homeobox protein.
Human liver HepG2 cells are transiently transfected with multiple reporter transcription units (MRTUs) in 6-well plates using FuGene 6 reagent (Roche; 3 ml FuGene/1 mg DNA). The MRTU constructs are regulated by a cis-regulating element (promoter). […] A major difference between the CIS and TRANS system is that in CIS activities of endogenous TFs are measured, whereas the TRANS assay evaluates changes in activities of exogenous, chimeric NR-Gal4 proteins. […] At the end of 24 hour incubation, total RNA was isolated using TriZol reagent (Invitrogen). The isolated RNA is then reverse-transcribed using oligo(dT) primer and Mo-MLV reverse transcriptase (Invitrogen) with DNAse I (Ambion) treatment for 30 min. The one-tenth of the produced cDNA was amplified by PCR using Taq DNA polymerase (Invitrogen) and two reporter sequence-specific primers. The PCR products were fluorescently labeled by primer extension with 6-arboxyfluorescein (6-FAM) 5'-labeled reporter sequence-specific primer (2 min at 95 C, 20 s at 68 C and 10 min at 72 C) and these products were digested with 5U of HpaI (New England Biolabs) for 2h at 37 C. The fragments were purified using Qiaquick PCR columns (Qiagen), analyzed on an ABI 3130xL genetic analyzer (Applied Biosystems) with peak positions identified by using a set of X-rhodamine (ROX)-labeled MapMarker1000 molecular weight standards (BioVentures). The raw capillary electrophoresis data was processed using Attagraph software (Attagene).

Hepatocyte nuclear factor 6 (Homo sapiens), sequence (Q9UBC0 whole entry, looked up): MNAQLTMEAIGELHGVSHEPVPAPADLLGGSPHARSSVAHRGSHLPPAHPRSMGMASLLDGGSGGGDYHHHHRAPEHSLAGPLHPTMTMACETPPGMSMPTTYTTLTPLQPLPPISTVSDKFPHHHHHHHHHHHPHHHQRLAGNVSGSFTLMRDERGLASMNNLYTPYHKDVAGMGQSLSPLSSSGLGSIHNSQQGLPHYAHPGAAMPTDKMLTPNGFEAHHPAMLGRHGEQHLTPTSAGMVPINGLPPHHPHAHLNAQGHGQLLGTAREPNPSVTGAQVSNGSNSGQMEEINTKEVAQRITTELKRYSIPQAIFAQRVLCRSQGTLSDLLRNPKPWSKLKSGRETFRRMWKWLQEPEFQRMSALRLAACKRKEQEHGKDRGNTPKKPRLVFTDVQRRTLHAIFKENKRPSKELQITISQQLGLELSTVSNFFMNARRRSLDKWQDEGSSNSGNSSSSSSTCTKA

Structure (SMILES) | outcome | AC50
O=c1ccc(=O)[nH][nH]1 | inactive | –
CCOP(=S)(Oc1cnc(C(C)(C)C)nc1)OC(C)C (stereo not given) | inactive | –
O=[N+]([O-])c1cc(C(F)(F)F)c(Cl)c([N+](=O)[O-])c1Nc1ncc(C(F)(F)F)cc1Cl | inactive | 17.1 µM (active)
COc1cccc(C(=O)NN(C(=O)c2cc(C)cc(C)c2)C(C)(C)C)c1C | inactive | –
CCCSP(=O)(OCC)SCCC | inactive | –
CCNc1nc(Cl)nc(NC(C)(C)C#N)n1 | inactive | –
CCCCOC(=O)[C@@H](C)Oc1ccc(Oc2ccc(C#N)cc2F)cc1 | inactive | –
CC(=NC#N)N(C)Cc1ccc(Cl)nc1 | inactive | –
CCOC(=O)CC(SP(=O)(OC)OC)C(=O)OCC (stereo not given) | inactive | –
CC1=NNC(=O)N(/N=C/c2cccnc2)C1 | inactive | –
CCCCOC(=O)c1ccccc1C(=O)O | inactive | –
CSc1nnc(C(C)(C)C)c(=O)n1N | inactive | –
COP(=O)(OC)C(O)C(Cl)(Cl)Cl (stereo not given) | inactive | –
CNC(=O)ON=C(SC)C(=O)N(C)C | inactive | –
CN(C)NC(=O)CCC(=O)O | inactive | –
COP(=O)(OC)SCn1c(=O)oc2cc(Cl)cnc21 | inactive | –
CCOP(=S)(OCC)Oc1ccc([N+](=O)[O-])cc1 | inactive | –
C[N+]1(C)CCCCC1 | inactive | –
CCCCSP(=O)(SCCCC)SCCCC | inactive | –
COP(=O)(OC)OC(Br)C(Cl)(Cl)Br (stereo not given) | inactive | –

Structure (SMILES) | outcome | AC50
COc1ccc(C(=CC(=O)N2CCOCC2)c2ccc(Cl)cc2)cc1OC | inactive | –
CN1COCN(Cc2cnc(Cl)s2)C1=N[N+](=O)[O-] | inactive | –
CCCOCC(=Nc1ccc(Cl)cc1C(F)(F)F)n1ccnc1 | inactive | –
CC(COc1ccc(Oc2ccccc2)cc1)Oc1ccccn1 (stereo not given) | inactive | –
CN(C)[C@@H]1C(=O)C(C(N)=O)=C(O)[C@@]2(O)C(=O)C3=C(O)c4c(O)cccc4[C@@](C)(O)[C@H]3[C@H](O)[C@@H]12 | inactive | –
CC(C1CC1)C(O)(Cn1cncn1)c1ccc(Cl)cc1 (stereo not given) | inactive | –
CCCSP(=O)(OCC)Oc1ccc(Br)cc1Cl (stereo not given) | inactive | –
CCCCN(CC)c1c([N+](=O)[O-])cc(C(F)(F)F)cc1[N+](=O)[O-] | inactive | –
CCOP(=S)(OCC)SCCSCC | inactive | –
CCOP(=S)(OCC)OC(Cl)C(Cl)(Cl)Cl (stereo not given) | inactive | –
CCC(CC)Nc1c([N+](=O)[O-])cc(C)c(C)c1[N+](=O)[O-] | inactive | –
CON=C(C(=O)OC)c1ccccc1CON=C(C)c1cccc(C(F)(F)F)c1 | inactive | –
C#CCC1=C(C)C(OC(=O)C2C(C=C(C)C)C2(C)C)CC1=O (stereo not given) | – | 50 µM (active)
CCc1cccc(C)c1N(C(=O)CCl)C(C)COC (stereo not given) | inactive | –
CSC1=N[C@@](C)(c2ccccc2)C(=O)N1Nc1ccccc1 | inactive | –
O=C(O)c1cc(Oc2ccc(C(F)(F)F)cc2Cl)ccc1[N+](=O)[O-] | inactive | –
Cc1ccn2nc(S(=O)(=O)Nc3c(F)cccc3F)nc2n1 | inactive | –
CNC(=O)Oc1cccc2c1OC(C)(C)O2 | inactive | –
Cc1nn(-c2cc(NS(C)(=O)=O)c(Cl)cc2Cl)c(=O)n1C(F)F | inactive | –
